# According to PubChem BioAssay (NCATS):
# Results filed as inconclusive are left out. The source made the active and inactive calls. The call rests on the fitted dose curve; in most records, active means well fitted cell-killing curve with a large enough effect; inconclusive means small, poorly fitted or top-dose-only effect, or effect the other way; inactive means no such curve, though single readings can be large or run the other way.
# Assay: Viability qHTS for spleen associated tyrosine kinase inhibitor (SYKi) drug resistant MV4-11 cells (AID 1963824); further: nearly all actives have a fitted effect of over 35% in size
# Settings: SYKi-resistant MV4-11 viability, CellTiter-Glo, 72 h; series mostly up to 45 µM; viability, % of control: at the top concentration
# Method in brief: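 SYK inhibitor-resistant MV4-11 AML cells, 500 per well, added to predispensed compounds and incubated 72 hr at 37 C, 5% CO2. Viability measured by CellTiter-Glo luminescence after 10 min at room temperature.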
# Potency means the concentration at half of the fitted maximal effect.
Compound,"viability, % of control",Potency
C[C@@H]1CC[C@]2(C(=O)O[C@@H]3O[C@H](CO[C@@H]4O[C@H](CO)[C@@H](O)[C@H](O)[C@H]4O)[C@@H](O)[C@H](O)[C@H]3O)CC[C@]3(C)C(=CCC4[C@@]5(C)CC[C@H](O)[C@](C)(C(=O)O)C5CC[C@]43C)[C@@H]2[C@]1(C)O (some centres not stated),98.7% [at 9.25 µM] (inactive),
COc1cc(CCc2ccccc2)c(C(=O)O)c2c1CC(C(C)(C)O)O2 (configuration not stated),,2.27 µM (active)
C[C@@H]1O[C@@H](O[C@H]2[C@H](OC(=O)[C@]34CCC(C)(C)C[C@H]3C3=CCC5[C@@]6(C)CC[C@H](O[C@@H]7O[C@H](CO[C@@H]8OC[C@H](O)[C@H](O)[C@H]8O)[C@@H](O)[C@H](O)[C@H]7O)C(C)(C)C6CC[C@@]5(C)[C@]3(C)C[C@H]4O)OC[C@@H](O)[C@@H]2O)[C@H](O)[C@H](O)[C@H]1O[C@@H]1OC[C@H](O)[C@H](O[C@@H]2OC[C@@H](O)[C@H](O)[C@H]2O)[C@H]1O (some centres not stated),84.6% [at 9.25 µM] (inactive),
CCC(C)C1NC(=O)C2CCCN2C(=O)C(C(C)C)NC(=O)c2ccccc2NC(=O)C(Cc2ccc(O)cc2)NC(=O)C(C)NC(=O)C(C(C)O)NC1=O (configuration not stated),88.3% [at 17.3 µM] (inactive),
C=C[C@H]1[C@H](O[C@@H]2O[C@H](CO)[C@@H](O)[C@H](O)[C@H]2O)OC=C(C(=O)OC)[C@H]1C[C@@H]1N[C@H](C(=O)O)Cc2c1[nH]c1ccccc21,89.5% [at 17.3 µM] (inactive),
CC(C)C(C#N)O[C@@H]1O[C@H](CO[C@@H]2O[C@@H](C)[C@H](O)[C@@H](O)[C@H]2O)[C@@H](O)[C@H](O)[C@H]1O (some centres not stated),99.7% [at 17.3 µM] (inactive),
C[C@H]1CC[C@H]2[C@@H](C=C[C@@](C)(O)[C@]2(C)C(=O)CCO)C1,98% (inactive),
CCC[C@@H](NC(=O)N1C(=O)C(CC)(CC)[C@@H]1Oc1ccc(C(=O)N2CCN(C)CC2)cc1)c1ccc2c(c1)OCO2,,20.6 µM (active)
CC1=CCC2C(C)(CO)CCCC2(CO)C1CO (configuration not stated),,16.4 µM (active)
CC1(C)CCCC2(C)C(CO)C3CCC2C31 (configuration not stated),77.7% (inactive),
COc1c2c(c(C)c3c1C(=O)OC3)OC1(C)CC(O)C34OC(OC)(CCC3(C)C1C2)OC4(C)CO (configuration not stated),77.6% [at 17.3 µM] (inactive),
COc1cc(/C=C/C(=O)O[C@@H]2C[C@@](O)(C(=O)O)C[C@@H](O)[C@@H]2O)ccc1O,83.2% (inactive),
CC(C)C1=CC2C(CC[C@]2(C)O)[C@](C)(O)CC1 (some centres not stated),87% (inactive),
CC/C=C\CC1C(CC(=O)O)CCC1OC1OC(CO)C(O)C(O)C1O (configuration not stated),101% (inactive),
COc1cc2c(cc1OC)CN(C(=O)/C=C/c1c(-c3ccccc3)n(C)c3ncccc13)CC2,,3.66 µM (active)
Cc1ccc(NS(=O)(=O)c2ccc3c(c2)CCC(=O)N3)cc1C,,9.2 µM (active)
CC(C)=CCC(O)[C@](C)(O)C1[C@H](O)C[C@@]2(C)C3CC=C4C(C[C@H](O)[C@@H](O[C@@H]5O[C@H](CO)[C@@H](O)[C@H](O)[C@H]5O)C4(C)C)[C@]3(C)C(=O)C[C@]12C (some centres not stated),75.6% [at 17.3 µM] (inactive),
